IP6K1 inh: blocks human inositol hexakisphosphate kinase 1; Q92551; IP6K1 kinase, ADP-Glo luminescence, 2 h; hits give low values; activity change, % (series mostly up to about 58 µM); hit rate 0.81% among 140,000; AID 1645851; in the data active = activity change below about -25%; also: % is scaled to controls: 0 for no effect and ±100 for the full control effect
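ADP-Glo luminescence measures ADP made by human IP6K1 during a 2 h RT reaction with ATP/IP6 (mix at 1.3 mM/130 uM); top library doses 57.5 and 19.1 uM final.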
KDM5B inhibitor: blocks human KDM5B histone demethylase activity; Q9UGL1; KDM5B demethylase, FDH-coupled NADH fluorescence (FDH is formaldehyde dehydrogenase); Potency, µM (doses to about 57.7 µM), hits mostly inhibitors; hit rate 2.6% among 220,000; AID 1347165; active = well fitted inhibition curve with a large enough effect; inconclusive = small, poorly fitted or top-dose-only effect; inactive = no such curve, though single readings can be large or run the other way; also: potency is read from the fitted curve at half-maximal effect; 0% is about no effect; nearly all actives have a fitted effect of over 70% in size
Target sequence (Q9UGL1 whole entry, looked up): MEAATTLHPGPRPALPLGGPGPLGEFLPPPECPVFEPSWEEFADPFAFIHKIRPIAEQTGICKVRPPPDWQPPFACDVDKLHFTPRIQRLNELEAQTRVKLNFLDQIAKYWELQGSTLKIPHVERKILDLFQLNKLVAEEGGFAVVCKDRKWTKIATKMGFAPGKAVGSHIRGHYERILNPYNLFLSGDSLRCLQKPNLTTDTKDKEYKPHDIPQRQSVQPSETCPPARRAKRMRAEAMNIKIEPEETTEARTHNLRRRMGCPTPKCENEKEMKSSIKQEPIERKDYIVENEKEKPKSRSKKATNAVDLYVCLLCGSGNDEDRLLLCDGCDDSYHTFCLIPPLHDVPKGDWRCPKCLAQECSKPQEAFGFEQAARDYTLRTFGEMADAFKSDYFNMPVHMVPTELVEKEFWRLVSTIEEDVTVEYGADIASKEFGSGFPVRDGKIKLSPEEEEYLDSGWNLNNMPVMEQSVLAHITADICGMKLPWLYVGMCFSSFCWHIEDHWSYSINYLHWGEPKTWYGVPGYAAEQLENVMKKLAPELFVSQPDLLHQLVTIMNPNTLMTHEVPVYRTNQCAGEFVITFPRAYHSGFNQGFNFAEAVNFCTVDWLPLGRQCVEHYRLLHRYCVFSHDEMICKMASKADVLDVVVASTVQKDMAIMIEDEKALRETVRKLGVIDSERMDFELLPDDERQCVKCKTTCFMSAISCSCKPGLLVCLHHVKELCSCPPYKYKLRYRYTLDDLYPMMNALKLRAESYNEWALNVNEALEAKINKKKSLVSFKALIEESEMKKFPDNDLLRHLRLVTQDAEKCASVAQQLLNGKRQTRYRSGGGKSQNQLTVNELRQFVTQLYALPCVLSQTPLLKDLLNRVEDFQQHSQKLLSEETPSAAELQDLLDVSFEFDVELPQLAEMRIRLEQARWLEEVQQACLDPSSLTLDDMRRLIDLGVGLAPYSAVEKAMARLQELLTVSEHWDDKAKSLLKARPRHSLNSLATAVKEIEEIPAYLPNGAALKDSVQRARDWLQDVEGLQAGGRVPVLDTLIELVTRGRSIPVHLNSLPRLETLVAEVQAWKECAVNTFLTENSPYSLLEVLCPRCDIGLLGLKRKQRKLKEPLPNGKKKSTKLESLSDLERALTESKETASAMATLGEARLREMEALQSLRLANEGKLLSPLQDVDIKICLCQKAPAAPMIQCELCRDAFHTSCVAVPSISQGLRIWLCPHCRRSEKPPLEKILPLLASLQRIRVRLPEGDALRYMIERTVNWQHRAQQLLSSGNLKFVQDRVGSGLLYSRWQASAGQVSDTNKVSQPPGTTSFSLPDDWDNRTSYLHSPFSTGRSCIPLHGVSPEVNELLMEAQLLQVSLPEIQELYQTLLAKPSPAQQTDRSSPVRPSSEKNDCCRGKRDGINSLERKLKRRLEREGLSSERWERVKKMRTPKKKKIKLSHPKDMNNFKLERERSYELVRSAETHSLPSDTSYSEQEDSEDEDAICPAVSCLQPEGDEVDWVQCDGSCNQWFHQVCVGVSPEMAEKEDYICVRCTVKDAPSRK
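Compound dilutions met 200 nM (final) KDM5BΔAP for 10 min at room temperature before substrate addition. The substrate mix held 12.5 µM H3K4me3 with cofactors 25 µM α-ketoglutarate and 50 µM Fe²⁺. NADH signal gain over 30 min defined activity.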
An asterisk follows results filed as active; i = inactive; ? = inconclusive; . = no result shown; ! = not active in a repeat. This is a sample that favours compounds with a hit; in the whole collection about 2.7% have one here.

SMILES	IP6K1 inh	KDM5B inhibitor
CC(C)(C)CC(=O)N1CCN(C2CCCCC2)CC1	.	i
Cc1cn2nc(C(=O)Nc3ccc(F)cc3C)cc2c(N2CCSCC2)n1	0	25µM*
COc1ccc(-c2ccc(C(=O)Nc3cccc(F)c3)cc2)nn1	5	.
Cc1noc(-c2ccc3c(c2)OCO3)c1C(=O)NCCSCc1ccco1	-11	?
COCCNc1nc2c(S(=O)(=O)c3ccc(C)cc3)nnn2c2ccccc12	-3	79µM*
CC(Cc1cccs1)N(Cc1ccccc1)C(=O)c1ccc(C#N)cc1 (stereo not given)	.	i
CN(C)CC(=O)N1CCC2(C1)CN(C)c1ccc(C(=O)Nc3ccccc3)cc12 (stereo not given)	18	?
COc1cccc(-c2nc(-c3c(C)noc3C)cc3cc(C)oc23)c1	15	35µM*
COc1ccccc1C(=O)OC1=CN(C(C)C)S(=O)(=O)c2ccccc21	.	i
COC(=O)N(C)Cc1cccc(N2CCN(C(C)c3ccccc3)CC2)c1F (stereo not given)	7	.
Cc1ccccc1Cn1c(CN(C)Cc2ccccc2)nc2c1c(=O)n(C)c(=O)n2C	.	i
Cc1ccccc1-c1cnc2[nH]cc(CC(=O)NC3CC3)c2c1	-17	28µM*
Cc1ccc(C(=O)N2CCCn3cc(-c4cccc(C#N)c4)nc32)cc1	7	32µM*
Cc1ccc(NC(=O)c2nc3sccn3c2-c2ccncc2)cc1	11	.
Cc1nc(-c2ccc(F)cc2)n(Cc2nc(-c3ccc(OC(C)C)cc3)oc2C)c(=O)c1CCO	-2	16µM*
COCCNC(=O)C[C@@H]1c2nc(NC(=O)c3ccnc(Cl)c3)sc2C[C@@H]2[C@](C)(CO)[C@H](O)CC[C@]21C	-12	i
COc1ccc(-c2ccnc3nc(C(C)C)nn23)cc1	-3	25µM*
C=CCOC(=O)C1=C(C)N=C2SC=C(CC(=O)N3CCCC3)N2C1c1ccccc1Cl (stereo not given)	9	28µM*
Cc1ccc(NC(=O)C2CC(=O)N(c3n[nH]c4cccc(F)c34)C2)c(C)c1 (stereo not given)	-11	22µM*
C=CCOc1ccc(NC(=O)c2ccccc2)cc1	.	i
COc1nccnc1NC1CCN(C(=O)c2cnn3cccnc23)CC1	-2	?
O=C1NCCCc2[nH]c(-c3cc(-c4cccc(F)c4)no3)nc21	13	?
N#Cc1cccc(-c2cn3c(n2)N(C(=O)CC2CCCC2)CCC3)c1	15	20µM*
COc1ccccc1-c1nc(C(=O)N2CCN(c3ncccn3)CC2)n2ccccc12	-19	?
CN(CCC(O)c1ccccc1)c1nccc(-c2cccnc2)n1 (stereo not given)	2	28µM*
SMILES	IP6K1 inh	KDM5B inhibitor
COCc1nc(NCc2cn3cc(C)sc3n2)cc(C2CC(N)C2)n1 (stereo not given)	-11	?
COc1ccc(-c2cccc(C(=O)NCc3cccs3)c2)nn1	1	.
CNC[C@@]12CN(Cc3ccccc3)C[C@@H]1C(C)(C)COc1ccc(OC)cc12	6	.
COc1cccc(-c2nc(-c3c(C)noc3C)cc3[nH]c(C)cc23)c1OC	0	i
COc1ccc(Nc2cnc3ccc(N(C)Cc4cccnc4)nn23)cc1	-12	?
Cc1cccc(Nc2nc(NCc3ccc(Cl)cc3)nc(N)c2[N+](=O)[O-])c1	.	i
COc1ccc(-c2cc3c(=O)n(CCNC(=O)c4ccc(F)c(F)c4)ccn3n2)cc1	-1	?
COc1ccccc1-c1nc(C(=O)NC2CC2)n2ccncc12	4	35µM*
Cc1nc2nc(NCc3c(Cl)cccc3Cl)[nH]n2c(=O)c1C	.	i
Brc1ccc(CN2CCC(c3nc4ncccc4[nH]3)C2)cc1 (stereo not given)	2	20µM*!
NC(=O)C1CCN(c2cc(-c3noc([C@@H]4CCCN4Cc4ccncc4)n3)ccn2)CC1	7	32µM*
C[C@H]1[C@@H]2[C@H]3OC(=O)[C@@H](C)[C@@H]3CC[C@@]2(C)CC[C@@H]1NC(=O)c1ccc(C#N)cc1	7	i
C#CCNC(=O)c1nc(-c2cccc(F)c2)c2cnccn12	0	35µM*
Cc1cc(C)n(-c2nc3c(c(=O)n(CCc4ccccc4)c(=O)n3C)n2CCC(C)C)n1	.	i
Cc1cn2nc(C(=O)Nc3ccc4c(c3)OCO4)cc2c(N2CCCC2)n1	6	?
CCOC(=O)[C@@H]1CN(C(=O)NC2CCCC2)[C@H]2c3ccc(OC)cc3O[C@@H]12	2	.
COc1cccc(-c2ccc(C(=O)NCCNC(=O)N(C)C)cc2)c1	-6	.
O=C(Cc1csc(-c2ccsc2)n1)Nc1ccnn1Cc1c(Cl)cccc1Cl	.	i
Cc1ccc(C)c(NC(=O)CSc2ncc(S(=O)(=O)c3ccc(C)c(Cl)c3)c(=O)[nH]2)c1	1	i
O=C(c1cccc(OC(F)F)c1)n1ccccc1=NC1CCCCC1	.	i
CC(=O)N1CCN(c2oc(/C=C/c3ccccc3Cl)nc2C#N)CC1	.	i
O=C(c1ccc(F)c(C(F)(F)F)c1)N1CC2CCC1C2 (stereo not given)	.	i
CCC(C(=O)Nc1ccc2c(c1)OCO2)n1nc(-c2cc(C)ccc2C)ccc1=O (stereo not given)	.	i
O=C(/C=C/c1ccc(-c2cccc(Cl)c2Cl)o1)c1ccccc1	.	i
C#CCNC(=O)c1nc(-c2ccc(Cl)cc2Cl)c2ccccn12	10	89µM*
SMILES	IP6K1 inh	KDM5B inhibitor
CCC(C(=O)NCc1nnc2ccc(-c3ccc(OC)cc3)nn12)c1ccccc1 (stereo not given)	10	25µM*
COc1cccc(-c2ccc(C(=O)N3CCC(NC(=O)Nc4ccccc4)CC3)cc2)c1	-7	.
COc1cccc(-c2ccc(C(=O)NCCNC(=O)C3CC3)cc2)c1	-11	.
O=C(NCCc1ccc(F)cc1)C(=O)NCC(c1cccs1)S(=O)(=O)c1ccc(F)cc1 (stereo not given)	-3	i
COc1ccc(-c2cc3c(=O)n(CCNC(=O)c4ccc(N(C)C)cc4)ccn3n2)cc1	-9	25µM*
OCC1CCCN(c2ccc(-c3nc(-c4cccc(C(F)(F)F)c4)no3)cn2)C1 (stereo not given)	-2	28µM*
CCN1CCN(CCNC(=O)CCC[C@@H]2[C@H]3CCCN4CCC[C@@H](CN2C(C)=O)[C@@H]34)CC1	0	i
Cc1[nH]c(C(=O)NCCc2ccc(F)cc2)c(C)c1C(=O)OC(C)C	.	i
CC(=O)Nc1ccc(CN2CCn3c(nnc3C3CCNCC3)C2)cc1	4	13µM*
Cc1nn(-c2ccccc2)nc1C(=O)N[C@H](C)c1onc(-c2ccc(F)cc2)c1C(=O)O	9	32µM*
O=C(NC1CCCCCC1)c1ccc2c(Cl)c3c(nc2c1)CCCC3	.	i
COc1nc2nc(CC3CC3)n(C)c2cc1-c1ccncc1	2	?
CCc1cccc(NC(=O)Nc2ccc(OC)cc2)c1	.	i
CNc1ccc(OC2CCN(C(=O)COC)CC2)nc1	2	28µM*
COc1cc(OC)c(OC)cc1CNC(=O)c1nn(Cc2ccccc2)c(=O)c2ccccc12	.	i
COc1cc(C)c2c(c1C)C[C@H](C(C)C(=O)NCc1ccco1)CC2 (stereo not given in full)	14	35µM*
CC(C)N1CC(C(=O)NCCc2cccc(F)c2)NC1=O (stereo not given)	-1	.

Screening results deposited in PubChem by National Center for Advancing Translational Sciences (NCATS).
